From the supplement of paper PMC10849652
The full data set covers some 7,900 targets. This sample favours those with a hit. About 0.6% of all pairs of compound and target were hits.

Tests used:
Test in all cases: log2 fold change, soluble protein after heating vs DMSO (PISA); higher = thermal stabilisation; K562 cells, 10 uM, 30 min; active = over 0.2 and 3.5 SD of the protein, either way, in both replicates (recomputed)
IRAK-1-4 Inhibitor I = compound: C1COCCN1CCN2C3=CC=CC=C3N=C2NC(=O)C4=CC(=CC=C4)[N+](=O)[O-] [IRAK-1-4 Inhibitor I]
Summary of the method: (§1)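 Values are thermal stability changes relative to control samples and are taken from duplicates. They are stated as log2 fold changes. Before quantification by TMTpro 16plex LC-MS/MS with equalised channel sums, K562 cells at 2×10^6 cells/mL were treated with 10 μM compound for 30 min, heated in aliquots for 3 min across 48°C-58°C, pooled, extracted in PBS with 0.5% NP-40 at 4°C, and centrifuged at 21,000xg for 90 min to give the soluble supernatant.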

ibrutinib = compound: C=CC(=O)N1CCC[C@@H](n2nc(-c3ccc(Oc4ccccc4)cc3)c3c(N)ncnc32)C1 [ibrutinib]
Summary of the method: as §1

[1] = compound: CC(=O)c1cnc2ccc(-c3cc(Cl)c(O)c(Cl)c3)nc2c1N[C@H]1CC[C@H](CN(C)C)CC1
Summary of the method: as §1

ralimetinib = compound: CC(C)(C)Cn1c(N)nc2ccc(-c3[nH]c(C(C)(C)C)nc3-c3ccc(F)cc3)nc21 [ralimetinib]
Summary of the method: as §1

[2] = compound: CC(C)(O)CC(=O)NCCn1ccc2ncnc(Nc3ccc(Oc4cccc(C(F)(F)F)c4)c(Cl)c3)c21
Summary of the method: as §1

[3] = compound: CC(C)C1=C2N=C(C=C(N2N=C1)NCC3=CC=CC=C3)NCCCCCCN
Summary of the method: as §1

[4] = compound: CC(C)C[C@@H](C=O)NC(=O)[C@H](CC(C)C)NC(=O)[C@H](CC(C)C)NC(=O)OCc1ccccc1
Summary of the method: as §1

pinometostat = compound: CC(C)N(C[C@H]1O[C@@H](n2cnc3c(N)ncnc32)[C@H](O)[C@@H]1O)[C@H]1C[C@@H](CCc2nc3cc(C(C)(C)C)ccc3[nH]2)C1 [pinometostat]
Summary of the method: as §1

[5] = compound: CC1=C(C(CC(=O)N1)C2=CC=C(C=C2)C(F)(F)F)C(=O)NC3=C(C=C4C(=C3)C=NN4)F
Summary of the method: as §1

[6] = compound: CC1=C(C2=C(C=C1)C(=O)C3=CC=CC=C3N2CCCN)C
Summary of the method: as §1

[7] = compound: CC1=C(C=C(C=C1)NC(=O)C2=CC(=CC=C2)C(C)(C)C#N)NC3=CC4=C(C=C3)N=CN(C4=O)C
Summary of the method: as §1

[8] = compound: CC1=C(C=C(C=C1)NC(=O)C2=CC(=CC=C2)N(C)C)NC(=O)C3=CC=C(C=C3)O
Summary of the method: as §1

[9] = compound: CC1=CC=C(C=C1)SC2=C3C=C(SC3=CN=C2)C(=O)N
Summary of the method: as §1

[10] = compound: CC1=NC(=CC=C1)C2=C(N=C(N2)C(C)(C)C)C3=CC4=NC=CN=C4C=C3
Summary of the method: as §1

Nexturastat A = compound: CCCCN(Cc1ccc(C(=O)NO)cc1)C(=O)Nc1ccccc1 [Nexturastat A]
Summary of the method: as §1

vemurafenib = compound: CCCS(=O)(=O)Nc1ccc(F)c(C(=O)c2c[nH]c3ncc(-c4ccc(Cl)cc4)cc23)c1F [vemurafenib]
Summary of the method: as §1

[11] = compound: CCCS(=O)(=O)Nc1ccc(F)c(C(=O)c2c[nH]c3ncc(Cl)cc23)c1F
Summary of the method: as §1

[12] = compound: CCCc1cc(C)[nH]c(=O)c1CNC(=O)c1cc(-c2ccnc(N3CCN(C)CC3)c2)cc2c1cnn2C(C)C
Summary of the method: as §1

givinostat = compound: CCN(CC)Cc1ccc2cc(COC(=O)Nc3ccc(C(=O)NO)cc3)ccc2c1 [givinostat]
Summary of the method: as §1

barasertib = compound: CCN(CCCOc1ccc2c(Nc3cc(CC(=O)Nc4cccc(F)c4)[nH]n3)ncnc2c1)CCOP(=O)(O)O [barasertib]
Summary of the method: as §1

Measured: log2 fold change

GLRX3 (UniProt O76003)
inactive: IRAK-1-4 Inhibitor I -0.03 | ibrutinib -0.015 | [1] 0.02 | ralimetinib 0.002 | [2] -0.027 | [3] -0.024 | [4] -0.033 | pinometostat -0.033 | [5] -0.021 | [6] -0.025 | [7] 0.007 | [8] -0.033 | [9] 0.02 | [10] 0.028 | Nexturastat A -0.049 | vemurafenib 0.024 | [11] 0.139 | [12] 0.014 | givinostat 0.01 | barasertib 0.054

FDPS (UniProt P14324)
UniProt P14324, sequence (P14324 whole entry, looked up): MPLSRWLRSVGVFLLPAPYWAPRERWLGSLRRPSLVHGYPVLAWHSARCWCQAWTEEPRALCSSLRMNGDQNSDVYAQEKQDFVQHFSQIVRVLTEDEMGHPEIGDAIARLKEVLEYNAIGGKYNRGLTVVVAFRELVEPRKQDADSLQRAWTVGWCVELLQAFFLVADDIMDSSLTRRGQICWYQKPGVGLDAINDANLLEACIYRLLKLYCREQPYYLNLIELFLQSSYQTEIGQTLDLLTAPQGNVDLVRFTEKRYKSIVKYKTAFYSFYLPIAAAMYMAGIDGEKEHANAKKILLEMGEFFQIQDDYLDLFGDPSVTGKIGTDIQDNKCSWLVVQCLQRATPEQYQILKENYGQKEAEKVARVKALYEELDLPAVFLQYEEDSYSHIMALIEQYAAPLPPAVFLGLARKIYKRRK
inactive: IRAK-1-4 Inhibitor I -0.127 | ibrutinib -0.066 | [1] -0.096 | ralimetinib 0.048 | [2] -0.319 | [4] -0.028 | pinometostat 0.048 | [5] 0.007 | [6] 0.083 | [7] -0.061 | [8] -0.068 | [9] 0.109 | [10] -0.077 | Nexturastat A 0.068 | vemurafenib 0.034 | [11] -0.001 | [12] -0.005 | givinostat 0.156 | barasertib 0.081
active: [3] -0.63

HBQ1 (UniProt P09105)
UniProt P09105, sequence (P09105 whole entry, looked up): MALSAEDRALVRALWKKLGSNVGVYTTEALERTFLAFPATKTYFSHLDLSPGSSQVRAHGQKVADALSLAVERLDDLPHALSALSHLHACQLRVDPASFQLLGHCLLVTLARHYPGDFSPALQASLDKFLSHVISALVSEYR
inactive: IRAK-1-4 Inhibitor I 0.003 | ibrutinib 0.016 | [1] 0.01 | ralimetinib -0.034 | [2] -0.078 | [3] 0.095 | [4] -0.102 | pinometostat 0.004 | [5] 0.027 | [6] 0.147 | [7] 0.053 | [8] -0.14 | [9] 0.025 | [10] 0.052 | Nexturastat A -0.028 | vemurafenib -0.013 | [11] 0.004 | [12] -0.012 | givinostat -0.043 | barasertib 0.038

FIBP (UniProt O43427)
inactive: IRAK-1-4 Inhibitor I 0.026 | ibrutinib 0.019 | [1] -0.146 | ralimetinib 0.041 | [2] -0.143 | [3] 0.018 | [4] 0.065 | pinometostat 0.075 | [6] -0.039 | [7] 0.046 | [8] -0.009 | [9] 0.001 | [10] 0 | Nexturastat A -0.009 | vemurafenib 0.03 | [11] 0.089 | [12] 0 | givinostat -0.009 | barasertib -0.071

HS1BP3 (UniProt Q53T59)
UniProt Q53T59, sequence (Q53T59 whole entry, looked up): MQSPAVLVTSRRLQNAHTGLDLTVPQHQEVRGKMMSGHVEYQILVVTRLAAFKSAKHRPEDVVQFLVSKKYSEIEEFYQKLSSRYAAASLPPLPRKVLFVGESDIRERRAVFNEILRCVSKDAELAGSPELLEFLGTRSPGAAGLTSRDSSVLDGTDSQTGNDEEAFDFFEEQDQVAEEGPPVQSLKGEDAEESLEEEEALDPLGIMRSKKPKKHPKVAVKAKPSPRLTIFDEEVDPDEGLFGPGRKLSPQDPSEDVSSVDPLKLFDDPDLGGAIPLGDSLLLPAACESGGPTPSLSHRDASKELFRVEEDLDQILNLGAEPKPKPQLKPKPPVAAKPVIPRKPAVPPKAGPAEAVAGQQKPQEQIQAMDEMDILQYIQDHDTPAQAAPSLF
inactive: IRAK-1-4 Inhibitor I 0.004 | ibrutinib -0.029 | [1] -0.117 | ralimetinib 0.038 | [2] -0.059 | [3] -0.038 | [4] 0.086 | pinometostat -0.002 | [5] 0.004 | [7] 0.023 | [8] -0.045 | [9] -0.109 | [10] -0.046 | Nexturastat A 0.052 | vemurafenib 0.132 | [11] 0.021 | givinostat 0.111 | barasertib 0.047

GSTT1 (UniProt P30711)
UniProt P30711, sequence (P30711 whole entry, looked up): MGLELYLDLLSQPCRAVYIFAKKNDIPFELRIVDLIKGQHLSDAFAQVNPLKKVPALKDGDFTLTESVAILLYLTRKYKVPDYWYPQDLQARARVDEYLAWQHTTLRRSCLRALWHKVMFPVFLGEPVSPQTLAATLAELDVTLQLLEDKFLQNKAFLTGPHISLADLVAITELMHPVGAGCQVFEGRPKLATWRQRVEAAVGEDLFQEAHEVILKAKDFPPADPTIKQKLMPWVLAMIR
inactive: IRAK-1-4 Inhibitor I -0.054 | ibrutinib 0.007 | [1] 0.009 | ralimetinib -0.079 | [2] -0.079 | [3] 0.076 | [4] -0.005 | pinometostat -0.124 | [5] 0.139 | [6] 0.157 | [8] -0.004 | [9] 0.011 | [10] 0.101 | Nexturastat A -0.062 | vemurafenib 0.064 | [11] -0.063 | [12] 0.081 | givinostat 0.009 | barasertib -0.018

HNRNPH2 (UniProt P55795)
UniProt P55795, sequence (P55795 whole entry, looked up): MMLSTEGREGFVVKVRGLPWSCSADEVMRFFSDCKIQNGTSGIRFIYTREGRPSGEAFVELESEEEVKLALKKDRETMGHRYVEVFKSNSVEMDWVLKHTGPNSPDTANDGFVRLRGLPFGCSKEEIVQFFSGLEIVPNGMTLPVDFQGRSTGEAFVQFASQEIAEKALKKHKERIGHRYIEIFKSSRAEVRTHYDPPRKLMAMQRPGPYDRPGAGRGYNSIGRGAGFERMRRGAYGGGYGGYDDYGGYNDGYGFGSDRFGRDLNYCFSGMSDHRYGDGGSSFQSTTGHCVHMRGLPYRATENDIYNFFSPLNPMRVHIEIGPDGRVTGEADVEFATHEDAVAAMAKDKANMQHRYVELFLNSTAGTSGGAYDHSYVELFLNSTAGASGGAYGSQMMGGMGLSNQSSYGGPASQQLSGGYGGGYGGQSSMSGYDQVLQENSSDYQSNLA
active: [3] -0.345
inactive: IRAK-1-4 Inhibitor I -0.081 | ibrutinib -0.024 | [1] -0.134 | ralimetinib 0.137 | [2] -0.067 | [4] 0.124 | pinometostat 0 | [5] 0.193 | [6] -0.104 | [7] 0.064 | [8] -0.027 | [9] 0.079 | [10] 0.058 | Nexturastat A 0.044 | vemurafenib 0.048 | [11] 0.208 | [12] 0.095 | givinostat 0.109 | barasertib 0.014

HMGN2 (UniProt P05204)
active: [6] 0.401
inactive: IRAK-1-4 Inhibitor I -0.034 | ibrutinib -0.009 | [1] 0.121 | ralimetinib -0.024 | [2] 0.29 | [3] 0.128 | [4] 0.093 | pinometostat -0.074 | [5] 0.108 | [7] 0.115 | [8] 0.097 | [9] -0.038 | [10] 0.047 | Nexturastat A -0.016 | vemurafenib 0.032 | [11] -0.058 | [12] -0.078 | givinostat -0.019 | barasertib 0.047

GLYR1 (UniProt Q49A26)
UniProt Q49A26, sequence (Q49A26 whole entry, looked up): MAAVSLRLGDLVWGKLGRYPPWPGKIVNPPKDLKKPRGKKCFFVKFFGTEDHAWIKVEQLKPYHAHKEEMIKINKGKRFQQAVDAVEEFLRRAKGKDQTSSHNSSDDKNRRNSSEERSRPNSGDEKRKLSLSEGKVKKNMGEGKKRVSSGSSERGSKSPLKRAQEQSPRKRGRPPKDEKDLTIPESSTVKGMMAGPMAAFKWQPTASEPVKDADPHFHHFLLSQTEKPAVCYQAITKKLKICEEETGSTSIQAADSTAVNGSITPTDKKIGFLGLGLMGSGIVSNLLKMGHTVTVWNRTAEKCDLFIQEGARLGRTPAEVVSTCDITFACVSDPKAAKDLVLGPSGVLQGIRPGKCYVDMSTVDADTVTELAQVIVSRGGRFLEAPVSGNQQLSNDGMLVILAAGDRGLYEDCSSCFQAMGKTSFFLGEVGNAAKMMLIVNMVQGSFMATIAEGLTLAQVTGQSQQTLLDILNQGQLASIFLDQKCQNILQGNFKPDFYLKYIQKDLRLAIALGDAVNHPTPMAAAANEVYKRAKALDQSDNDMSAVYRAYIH
active: Nexturastat A 0.375
inactive: IRAK-1-4 Inhibitor I -0.067 | ibrutinib -0.074 | [1] 0.054 | ralimetinib 0.088 | [2] 0.093 | [3] -0.057 | [4] 0.09 | pinometostat 0.111 | [5] -0.076 | [6] -0.016 | [7] 0.039 | [8] 0.032 | [9] -0.125 | [10] -0.06 | vemurafenib 0.054 | [11] 0.009 | [12] 0.085 | givinostat 0.091 | barasertib 0.136

HDAC1 (UniProt Q13547)
UniProt Q13547, sequence (Q13547 whole entry, looked up): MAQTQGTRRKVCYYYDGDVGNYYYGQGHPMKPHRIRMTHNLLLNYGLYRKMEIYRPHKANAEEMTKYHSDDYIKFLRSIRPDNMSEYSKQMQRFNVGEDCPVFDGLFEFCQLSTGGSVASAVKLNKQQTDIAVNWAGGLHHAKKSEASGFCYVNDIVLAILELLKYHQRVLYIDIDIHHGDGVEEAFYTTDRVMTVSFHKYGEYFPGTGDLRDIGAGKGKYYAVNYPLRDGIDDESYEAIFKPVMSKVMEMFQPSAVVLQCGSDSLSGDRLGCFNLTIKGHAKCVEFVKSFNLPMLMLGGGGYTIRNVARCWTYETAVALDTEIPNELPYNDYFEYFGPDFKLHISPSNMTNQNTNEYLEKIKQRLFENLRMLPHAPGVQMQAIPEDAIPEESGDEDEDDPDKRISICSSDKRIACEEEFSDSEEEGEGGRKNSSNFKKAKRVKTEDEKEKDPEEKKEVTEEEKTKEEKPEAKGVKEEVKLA
inactive: IRAK-1-4 Inhibitor I -0.033 | ibrutinib -0.052 | [1] 0.056 | ralimetinib 0.02 | [2] -0.021 | [3] -0.009 | [4] -0.067 | pinometostat 0.03 | [5] 0.003 | [6] 0.023 | [7] -0.11 | [8] -0.039 | [9] 0.051 | [10] 0.034 | vemurafenib 0.051 | [11] 0.14 | [12] -0.118 | barasertib 0.024
active: Nexturastat A 1.45

FHOD1 (UniProt Q9Y613)
UniProt Q9Y613, sequence (Q9Y613 whole entry, looked up): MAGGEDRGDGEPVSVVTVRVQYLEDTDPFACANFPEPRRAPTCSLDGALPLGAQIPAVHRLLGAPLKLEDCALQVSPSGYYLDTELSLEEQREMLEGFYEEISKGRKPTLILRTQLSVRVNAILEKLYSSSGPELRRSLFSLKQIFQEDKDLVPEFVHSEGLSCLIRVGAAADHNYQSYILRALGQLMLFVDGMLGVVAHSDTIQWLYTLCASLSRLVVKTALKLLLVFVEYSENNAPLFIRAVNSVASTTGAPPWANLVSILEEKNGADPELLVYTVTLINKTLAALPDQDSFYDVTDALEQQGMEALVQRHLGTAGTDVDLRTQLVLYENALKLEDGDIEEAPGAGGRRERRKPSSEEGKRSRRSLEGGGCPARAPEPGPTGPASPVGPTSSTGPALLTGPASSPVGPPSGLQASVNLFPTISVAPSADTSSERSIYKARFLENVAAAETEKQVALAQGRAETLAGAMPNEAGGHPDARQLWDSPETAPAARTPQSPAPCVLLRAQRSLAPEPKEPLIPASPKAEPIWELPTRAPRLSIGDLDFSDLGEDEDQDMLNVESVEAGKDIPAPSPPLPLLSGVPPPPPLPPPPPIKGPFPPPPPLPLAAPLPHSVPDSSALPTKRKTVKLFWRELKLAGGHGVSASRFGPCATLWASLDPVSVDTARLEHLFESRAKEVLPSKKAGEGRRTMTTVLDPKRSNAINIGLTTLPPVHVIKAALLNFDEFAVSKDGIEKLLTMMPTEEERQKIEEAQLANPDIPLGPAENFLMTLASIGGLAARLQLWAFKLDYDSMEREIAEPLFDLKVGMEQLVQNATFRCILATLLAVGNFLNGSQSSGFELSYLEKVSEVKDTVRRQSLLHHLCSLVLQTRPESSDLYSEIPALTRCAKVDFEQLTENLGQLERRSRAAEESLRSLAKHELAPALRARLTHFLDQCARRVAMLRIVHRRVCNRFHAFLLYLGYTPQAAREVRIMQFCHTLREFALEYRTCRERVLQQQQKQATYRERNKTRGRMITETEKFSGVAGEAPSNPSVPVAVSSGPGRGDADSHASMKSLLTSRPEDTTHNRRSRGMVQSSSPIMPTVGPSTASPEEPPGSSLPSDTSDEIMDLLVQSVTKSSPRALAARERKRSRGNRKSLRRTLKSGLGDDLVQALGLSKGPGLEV
inactive: IRAK-1-4 Inhibitor I -0.053 | ibrutinib 0.011 | [1] 0.042 | ralimetinib 0.193 | [2] 0.035 | [3] -0.197 | [4] 0.148 | pinometostat 0.458 | [5] 0.07 | [7] -0.288 | [8] 0.073 | [9] -0.063 | [10] -0.09 | Nexturastat A 0.365 | vemurafenib -0.002 | [11] -0.134 | [12] 0.132 | givinostat 0.024 | barasertib 0.044

FUT8 (UniProt Q9BYC5)
UniProt Q9BYC5, sequence (Q9BYC5 whole entry, looked up): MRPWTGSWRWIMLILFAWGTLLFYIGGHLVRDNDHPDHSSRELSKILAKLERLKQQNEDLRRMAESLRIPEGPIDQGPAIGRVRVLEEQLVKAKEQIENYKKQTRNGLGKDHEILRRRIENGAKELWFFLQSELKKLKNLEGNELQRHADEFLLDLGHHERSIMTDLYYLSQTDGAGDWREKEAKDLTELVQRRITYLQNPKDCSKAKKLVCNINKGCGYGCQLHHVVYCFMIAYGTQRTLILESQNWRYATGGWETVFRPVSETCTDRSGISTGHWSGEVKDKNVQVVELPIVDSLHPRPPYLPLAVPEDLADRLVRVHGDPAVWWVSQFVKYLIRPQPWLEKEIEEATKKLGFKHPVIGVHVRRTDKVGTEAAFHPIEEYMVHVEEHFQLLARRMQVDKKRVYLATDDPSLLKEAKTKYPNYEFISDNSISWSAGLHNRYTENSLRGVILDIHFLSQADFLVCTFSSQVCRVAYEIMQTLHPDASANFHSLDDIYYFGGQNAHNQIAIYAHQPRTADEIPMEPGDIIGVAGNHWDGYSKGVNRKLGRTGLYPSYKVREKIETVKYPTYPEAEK
inactive: IRAK-1-4 Inhibitor I -0.02 | ibrutinib 0.064 | [1] -0.098 | ralimetinib -0.087 | [2] 0.019 | [3] -0.133 | [4] 0.053 | pinometostat 0.065 | [5] 0.105 | [6] 0.077 | [7] -0.05 | [8] -0.047 | [10] 0.037 | Nexturastat A 0.064 | vemurafenib -0.417 | [12] 0.048 | givinostat -0.048 | barasertib -0.014

HSPA8 (UniProt E9PK54)
inactive: IRAK-1-4 Inhibitor I -0.051 | ibrutinib -0.012 | [1] 0.015 | ralimetinib -0.161 | [2] 0.058 | [3] 0.141 | [4] 0.074 | pinometostat 0.001 | [5] 0.017 | [6] -0.262 | [7] 0.023 | [8] 0.034 | [9] -0.123 | [10] 0.006 | Nexturastat A 0.227 | vemurafenib -0.036 | [11] 0.026 | [12] -0.098 | givinostat 0.167 | barasertib -0.023

GIGYF2 (UniProt Q6Y7W6)
active: [1] -0.316
inactive: IRAK-1-4 Inhibitor I -0.01 | ibrutinib -0.039 | ralimetinib -0.041 | [2] -0.124 | [3] -0.115 | [4] 0.01 | pinometostat 0.082 | [5] 0.005 | [6] 0.021 | [7] -0.075 | [8] 0.058 | [9] 0.01 | [10] 0.044 | Nexturastat A 0.05 | vemurafenib 0.043 | [11] 0.048 | [12] 0.049 | givinostat 0.092 | barasertib 0.093

HDAC2 (UniProt Q92769)
UniProt Q92769, sequence (Q92769 whole entry, looked up): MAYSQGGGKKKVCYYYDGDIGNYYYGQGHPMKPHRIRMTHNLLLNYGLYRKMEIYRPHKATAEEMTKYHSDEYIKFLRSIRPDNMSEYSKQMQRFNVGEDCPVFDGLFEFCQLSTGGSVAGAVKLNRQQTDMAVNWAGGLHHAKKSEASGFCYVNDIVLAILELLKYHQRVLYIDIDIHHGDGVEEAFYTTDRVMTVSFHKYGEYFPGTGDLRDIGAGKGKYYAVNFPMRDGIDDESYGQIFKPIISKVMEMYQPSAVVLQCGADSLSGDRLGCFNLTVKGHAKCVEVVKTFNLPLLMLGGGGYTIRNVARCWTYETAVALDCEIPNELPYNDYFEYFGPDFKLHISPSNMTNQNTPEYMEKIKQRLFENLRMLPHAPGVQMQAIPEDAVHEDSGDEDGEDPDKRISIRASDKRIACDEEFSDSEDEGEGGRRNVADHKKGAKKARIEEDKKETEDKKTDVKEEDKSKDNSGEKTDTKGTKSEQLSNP
inactive: IRAK-1-4 Inhibitor I 0 | ibrutinib -0.015 | [1] -0.046 | ralimetinib -0.004 | [2] 0.01 | [3] 0.007 | [4] -0.04 | pinometostat -0.01 | [5] -0.006 | [6] 0 | [7] -0.051 | [8] -0.001 | [9] 0.015 | [10] -0.006 | vemurafenib -0.005 | [11] 0.019 | [12] -0.018 | barasertib -0.039
active: Nexturastat A 0.856

FASTKD1 (UniProt Q53R41)
inactive: IRAK-1-4 Inhibitor I 0.016 | ibrutinib -0.186 | [1] -0.043 | ralimetinib 0.013 | [2] -0.316 | [3] -0.047 | [4] 0.116 | pinometostat 0.038 | [5] -0.345 | [6] 0.2 | [7] -0.066 | [8] -0.138 | [10] 0.017 | Nexturastat A 0.013 | vemurafenib 0.065 | givinostat 0.156 | barasertib 0.096

GYS1 (UniProt P13807)
inactive: IRAK-1-4 Inhibitor I -0.151 | ibrutinib 0.009 | ralimetinib 0.095 | [2] 0.158 | [3] -0.253 | [4] 0.141 | pinometostat 0.412 | [5] 0.042 | [6] 0.046 | [7] 0.057 | [8] -0.04 | [9] -0.068 | [10] -0.13 | Nexturastat A 0.515 | vemurafenib 0.052 | [11] -0.01 | [12] 0.091 | givinostat 0.108 | barasertib -0.033
active: [1] -0.976
